{"source": "PubChem BioAssay (NCATS)", "note": "Results filed as inconclusive are left out. Where a call stands in place of a potency, no number is given. Unmarked numbers belong to inactive results. Calls of active or inactive are those of the source. The call rests on the fitted dose curve; in most records, active means well fitted curve in the direction sought with a large enough effect; inconclusive means small, poorly fitted or top-dose-only effect, or another doubt; inactive means no such curve, though single readings can be large; an effect the other way counts as inactive or inconclusive."}
{"test": "Viability qHTS for spleen associated tyrosine kinase inhibitor (SYKi) drug resistant MV4-11 cells (AID 1963824); further: potency means the concentration at half of the fitted maximal effect", "settings": "SYKi-resistant MV4-11 viability, CellTiter-Glo, 72 h; series mostly up to 45 µM", "method_in_brief": "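SYK inhibitor-resistant MV4-11 AML cells, 500 per well, added to predispensed compounds and incubated 72 hr at 37 C, 5% CO2. Viability measured by CellTiter-Glo luminescence after 10 min at room temperature.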"}
{"compound": "c1ccc2c(c1)OCC(C1=NCCN1)O2", "note": "(stereo not given); further: nearly all actives have a fitted effect of over 35% in size", "Potency": "inactive"}
{"compound": "CCCN1CCC[C@@H]2Cc3nc(N)ncc3C[C@H]21", "Potency": "inactive"}
{"compound": "COc1cccc(C(=O)CCN[C@@H](C)[C@H](O)c2ccccc2)c1", "Potency": "inactive"}
{"compound": "Nc1nc(N)nc(NC2CC2)n1", "Potency": "inactive"}
{"compound": "C/C=C(\\C)C(=O)N[C@@H](c1ccccc1)[C@@H](O)C(=O)O[C@H]1C[C@@]2(O)[C@@H](OC(=O)c3ccccc3)[C@@H]3[C@]4(OC(C)=O)CO[C@@H]4C[C@H](O)[C@@]3(C)C(=O)[C@H](OC(C)=O)C(=C1C)C2(C)C", "Potency": "0.0235 µM (active)"}
{"compound": "CCCCCCCCCCCCCCCC[N+](C)(C)C", "Potency": "1.19 µM (active)"}
{"compound": "C=CCN1C[C@H](C)N([C@H](c2ccc(C(=O)N(CC)CC)cc2)c2cccc(OC)c2)C[C@H]1C", "viability, % of control": "93.3% [at 9.25 µM]"}
{"compound": "C[C@]12COC(=O)C[C@@H]1CC[C@@H]1[C@@H]2CC[C@@]2(C)[C@H]1CC[C@]2(C)O", "Potency": "inactive"}
{"compound": "C=CCOC(Cn1ccnc1)c1ccc(Cl)cc1Cl", "note": "(stereo not given)", "Potency": "9.44 µM (active)"}
{"compound": "C[C@]12Cc3nonc3C[C@@H]1CC[C@@H]1[C@@H]2CC[C@@]2(C)[C@H]1CC[C@]2(C)O", "Potency": "16.8 µM (active)"}
{"compound": "C[C@]12Cc3cn[nH]c3C[C@@H]1CC[C@@H]1[C@@H]2CC[C@@]2(C)[C@H]1CC[C@]2(C)O", "Potency": "18.6 µM (active)"}
{"compound": "COC1CC(=C(c2cccs2)c2cccs2)C[N+](C)(C)C1", "note": "(stereo not given)", "Potency": "16.8 µM (active)"}
{"compound": "CCCOC(=O)c1cncn1C(C)c1ccccc1", "note": "(stereo not given)", "Potency": "inactive"}
{"test": "Quantitative highthroughput screen to assess conditional lethalithy of NOMO1 cells grown in RPMI1640 with untreated serum (RPMI+s) (AID 1963876); further: potency means the concentration at half of the fitted maximal effect", "settings": "NOMO1 AML cells in RPMI+serum, CellTiter-Glo viability, 48 h; series mostly up to 45.8 µM", "method_in_brief": "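Each medium arm—HPLM with 10% dialyzed FBS, or RPMI1640 with 5 mM glucose and 10% untreated or dialyzed FBS—was screened against an 11-point, 3-fold compound titration for 48 h at 37 °C, with CellTiter-Glo luminescence as endpoint.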"}
{"compound": "CO[C@H]1CCC(O[C@H]2C[C@H]([C@]3(C)CC[C@]4(C[C@H](O)[C@@H](C)[C@@H]([C@@H](C)C=C(C)C(=O)[C@H](C)C[C@H](C)C(=O)O)O4)O3)O[C@]3(O[C@@H]([C@H]4O[C@@](O)(CO)[C@H](C)C[C@H]4C)C[C@H]3C)[C@H]2C)O[C@H]1C", "note": "(stereo not given in full)", "Potency": "18.7 µM (active)"}
{"compound": "CC[C@@H]1[C@@H](C)O[C@@](O)([C@@H](C)[C@H](O)[C@H](C)[C@H]2OC(=O)C=CC=C[C@@H](C)[C@@H]([C@@H](C)[C@@H](O)[C@H](C)[C@@]3(O)C[C@H](O[C@H]4C[C@H](O)[C@H](O)[C@H](C)O4)[C@H](CC)[C@@H](C)O3)OC(=O)C=CC=C[C@@H]2C)C[C@H]1O[C@H]1C[C@H](O)[C@H](O)[C@H](C)O1", "Potency": "2.96 µM (active)"}
{"compound": "CC(C)(O)C=CC(=O)[C@](C)(O)[C@H]1[C@H](O)C[C@]2(C)[C@@H]3CC=C4[C@@H](C=C(O)C(=O)C4(C)C)[C@]3(C)C(=O)C[C@@]12C", "Potency": "0.187 µM (active)"}
{"compound": "CC1=C2C[C@@H]3[C@@H](CC=C4C[C@@H](O)CC[C@@]43C)[C@@H]2CC[C@]12O[C@H]1C[C@H](C)CN[C@H]1[C@H]2C", "Potency": "inactive"}
{"compound": "C[C@]12CC[C@H](O)CC1=CC[C@H]1[C@H]3CCC(=O)[C@@]3(C)CC[C@@H]12", "Potency": "inactive"}
{"compound": "CCN1C[C@]2(OC(=O)c3ccccc3NC(C)=O)CC[C@H](OC)[C@@]34[C@H]5CC6[C@@H](OC)C[C@](O)(C(C[C@@H]23)[C@@H]14)[C@@]5(O)[C@@H]6OC", "Potency": "inactive"}
{"compound": "COC1(CS(=O)c2ccccc2)CCN(CCc2c[nH]c3ccc(F)cc23)CC1", "note": "(stereo not given)", "Potency": "inactive"}
{"compound": "C=C[C@@H]1CN2CCC1C[C@@H]2[C@@H](O)c1ccnc2ccccc12", "note": "(stereo not given in full)", "Potency": "inactive"}
{"compound": "CC(=O)N(C)c1cccc(-c2ccnc3c(C(=O)c4cccs4)cnn23)c1", "Potency": "inactive"}
{"compound": "C[C@H]([C@H](O)CCC(C)(C)O)[C@H]1CC[C@@]2(O)C3=CC(=O)[C@@H]4C[C@@H](O)[C@@H](O)C[C@]4(C)[C@@H]3CC[C@]12C", "Potency": "inactive"}
{"compound": "C[C@]12CC[C@H]3[C@@H](CCC4=CC(=O)CC[C@@]43C)[C@H]1CC[C@H]2OC(=O)CCC1CCCC1", "Potency": "inactive"}
{"compound": "CCOC(=O)c1cncn1[C@H](C)c1ccccc1", "Potency": "inactive"}
{"compound": "CC(C)CC(N(C)C)C1(c2ccc(Cl)cc2)CCC1", "note": "(stereo not given)", "Potency": "inactive"}
{"compound": "CC(C)[C@]12O[C@@H]1[C@@H]1O[C@]13[C@]1(O[C@H]1C[C@@H]1C4=C(CC[C@@]13C)C(=O)OC4)[C@H]2O", "Potency": "0.0012 µM (active)"}
{"compound": "NC1=NC(=O)N2CC12", "note": "(stereo not given)", "Potency": "5.9 µM (active)"}
{"compound": "CC(=Cc1csc(C)n1)[C@@H]1C[C@H]2O[C@@H]2CCC[C@H](C)[C@@H](O)[C@@H](C)C(=O)C(C)(C)[C@@H](O)CC(=O)O1", "Potency": "inactive"}
{"compound": "CC(=CCCC1=CCC(C2=CC(=O)OC2O)OC1O)CCC1=C(C)CCCC1(C)C", "note": "(stereo not given)", "Potency": "inactive"}
{"compound": "COc1cccc2c1[C@]13CCN(CC4CC4)[C@H](C2)[C@]1(OC)CCC(=O)C3", "Potency": "inactive"}
{"compound": "CN(C)CCN(C)CCc1ccc(Cl)c(Cl)c1", "Potency": "inactive"}
{"compound": "CC(C)(C)[C@]1(O)C[C@@H]2OC(=O)C[C@@]23C(=O)O[C@@H]2OC(=O)[C@H](O)C213", "note": "(stereo not given in full)", "Potency": "inactive"}
{"compound": "CCOC(=O)c1c(C(C#N)=CN)c2ccc(Cl)c(Cl)c2n1C", "Potency": "inactive"}
{"compound": "COc1ccc(CC2NCCc3cc(OC)c(OC)cc32)cc1OC", "note": "(stereo not given)", "Potency": "inactive"}
